# From PMC4552634, “A New Set of Chemical Starting Points with Plasmodium falciparum Transmission-Blocking Potential for Antimalarial Drug Discovery” (PLoS ONE, 2015)
# The whole screen tested about 13,000 compounds, of which about 3,200 (25%) showed an effect of 50% or more. This is one part of the list.
# Tested on: P. falciparum stage V gametocytes
# Design: BacTiter-Glo ATP luminescence viability of purified stage V gametocytes in 384-well plates, per cent inhibition versus DMSO
# Details: 48 h, 5 µM; inhibitor
row,Compound,% Inhibition
1,Nc1ncc(-c2ccc(Br)cc2)c(N)n1 [TCMDC-125524],-3.505%
2,CNC(=O)c1cnc(Nc2ccc(N3CCN(C)CC3)c(C)c2)nc1NC [TCMDC-134162],36.76%
3,Cc1cc(C2CCN(CCCCNC(=O)c3ccc(-c4ccc(C(F)(F)F)cc4)cc3)CC2)c(C)cc1OCC#N [TCMDC-138799],37.57%
4,COc1ccc(C(=O)CCC(=O)N(Cc2ccc(-c3ccc(CNCCc4ccc(S(C)(=O)=O)cc4)cn3)cc2)C(C)CN(C)C)cc1F (stereo not drawn) [TCMDC-141512],102.4%
5,Cc1[nH]nc2cc(Nc3ccnc(Nc4ccc(CN5CCOCC5)cc4)n3)ccc12 [TCMDC-138633],14.24%
6,CCOc1c(N2CCN(CCCCNC(=O)c3ccc(NC(=O)c4ccc(Cl)cc4)cc3)CC2)ccc2ccccc12 [TCMDC-138522],6.305%
7,CN(C)CCNCc1nc(-c2ccc3c(Nc4ccc(Oc5ccccc5)cc4)ccnc3c2)cs1 [TCMDC-138410],95.14%
8,Cc1ccc(NC(=O)c2ccc(N3CCN(c4ccncc4)CC3)cn2)cc1F [TCMDC-135156],103.4%
9,CN(C(=O)NCCc1ccccc1)C1CCN(CCCCCNC(=O)/C=C/c2ccc(Cl)c(Cl)c2)CC1 [TCMDC-139523],-13.13%
10,O=C(c1c(-c2[nH]c3ccccc3c2C(=O)C(F)(F)F)[nH]c2ccccc12)C(F)(F)F [TCMDC-125831],0.8709%
11,CCN1C(c2ccc(Cl)cc2)C(CNCc2ccccc2O)CC1(C)CO (stereo not drawn) [TCMDC-124672],-22.05%
12,c1cncc(CN2CCN(Cc3ccc(-c4ccc(-c5nc6ccccc6[nH]5)s4)cc3)CC2)c1 [TCMDC-136765],62.12%
13,CCN(CC)CCCNc1c2ccccc2nc2ccccc12.Cl [TCMDC-125517],76.48%
14,CCN(CCCN1CCCCC1)c1cc(C)nc(Nc2cccc(C(F)(F)F)c2C)n1 [TCMDC-132452],62.42%
15,CN1CCCC(CN2CCN(Cc3ccc(-c4ccc(-c5nc6ccc(F)cc6[nH]5)cc4)cc3)CC2)C1 (stereo not drawn) [TCMDC-133908],90.06%
16,COc1ccc2[nH]c(C(=O)Nc3cccc(-c4ccc(CN(C)C)cc4)c3)cc2c1 [TCMDC-134283],-4.108%
17,N#Cc1ccc2c(c1)CCN(CCC1CCC(NC(=O)/C=C/c3c[nH]c4c(Br)cccc34)CC1)CC2 (stereo not drawn) [TCMDC-139672],-4.951%
18,O=C(Nc1cccc(-c2cccc(-c3nc4ccc(F)cc4[nH]3)c2)c1)c1ccoc1 [TCMDC-136841],83.89%
19,C=CCN(c1nc(NC)nc(NCc2c(OC)cccc2OC)n1)C1CCCC1 [TCMDC-134844],-44.26%
20,CCCC(C)n1ccc2c3c(N)nc(N)nc3ccc21 (stereo not shown) [TCMDC-137964],-7.389%
21,COC(=O)Nc1ccc(-c2ccc(C(=O)NC3CCN(C[C@H](O)c4ccnc5ccc(OC)cc45)CC3)cc2)c(C)c1 [TCMDC-141170],-22.09%
22,O=C(/C=C/c1ccc(Cl)c(Cl)c1)N1CCC(CN2CCC(c3cn(CC(=O)N4CCCCC4)c4ccccc34)CC2)CC1 [TCMDC-134193],103%

row,Compound,% Inhibition
1,O=C(NCCCN1CCC(NC(=O)c2ccc(-c3cccnc3)cc2)CC1)c1ccc(Cl)c(Cl)c1 [TCMDC-133357],16.57%
2,O=S(=O)(c1c(Cl)cccc1Cl)N1CCCCC(c2ccc(C(F)(F)F)cc2)=N1 [TCMDC-134537],50.16%
3,O=C(CC1CCCC1)Nc1ccc2c(c1)CCC2 [TCMDC-124327],8.334%
4,Cn1cncc1CCCN(Cc1ccc(-c2ccc(C(F)(F)F)cc2)cc1)C(=O)Cn1c(CCc2cccc(F)c2F)cc(=O)c2cccnc21 [TCMDC-141502],-3.632%
5,CCN(CCCN1CCCCC1)c1cc(C)nc(Nc2cc(C)ccc2C)n1 [TCMDC-132449],18.24%
6,O=C(CCc1cccnc1)Nc1cccc(-c2ccc(-c3nc4ccc(C(F)(F)F)cc4[nH]3)cc2)c1 [TCMDC-132148],-27.41%
7,CN1CCN(c2nc(NCCNc3ccc([N+](=O)[O-])cc3)c3ccccc3n2)CC1 [TCMDC-124567],35.05%
8,COc1cc(CCCOc2c(N)nc(N)nc2N)cc(OC)c1OC [TCMDC-131361],8.778%
9,O=C(/C=C/c1ccc(Cl)c(Cl)c1)NCCCCCN1CCCN(C(=O)Nc2cc(Cl)nc(Cl)c2)CC1 [TCMDC-135888],-3.146%
10,COc1cc(C)nc2ccc(NC(=O)Nc3ccccc3[N+](=O)[O-])cc12 [TCMDC-139396],3.442%
11,COc1cc2c(OC)cccc2cc1CNCCCCCCNCc1cc2cccc(OC)c2cc1OC [TCMDC-137945],1.634%
12,CC(Oc1c(C2CCN(CCCCNC(=O)c3ccc(-c4ccc(C#N)cc4)cc3)CC2)ccc2c1CCCC2)C(N)=O (stereo not drawn) [TCMDC-134551],41.12%
13,Cc1cccc2nc(-c3ccc(-c4cccc(CN5CCN(CC6CCCN(C)C6)CC5)c4)s3)[nH]c12.O=C(O)C(F)(F)F (stereo not shown) [TCMDC-133909],55.65%
14,Cc1nc2c(Nc3nc(-c4ccncc4)cs3)ncnc2n1-c1ccccc1Cl [TCMDC-136288],72.25%
15,N=C(N)c1cc(Br)cc(NC(=O)Nc2cc(Br)cc(C(=N)N)c2)c1 [TCMDC-124180],-21.96%
16,Cc1sc2ncnc(Sc3nnc(N)s3)c2c1C [TCMDC-124542],96.33%
17,CN(C(=O)c1nn(-c2ccccn2)c2nccc(-c3cccs3)c12)C1CCCCC1 [TCMDC-124797],11.83%
18,CCN(CC)CCCNc1cc[n+]([O-])c2cc3ccccc3cc12 [TCMDC-124146],-26.87%
19,O=C(CN1CCN(C(C(=O)Nc2cc(C(F)(F)F)ccc2Cl)c2ccccc2)CC1)NC1CC1 (stereo not drawn) [TCMDC-125267],8.518%
20,O=C(Nc1ccc2c(c1)CCC2)c1ccc(N2CCN(c3ccncc3)CC2)cc1 [TCMDC-135127],32.87%
21,C[C@@H](Nc1nc(NCc2ccccc2)c2sccc2n1)c1ccccc1 [TCMDC-136500],-1.002%
22,O=C(Cc1cnc[nH]1)Nc1cccc(-c2ccc(-c3nc4ccccc4[nH]3)cc2)c1 [TCMDC-136947],6.174%

row,Compound,% Inhibition
1,NC(N)=Nc1nc(-c2cccc(NC(=O)NCC(c3ccccc3)c3ccccc3)c2)cs1 [TCMDC-139555],-30.72%
2,COc1c(C2CCN(CCCCNC(=O)C=Cc3cc4cc(Cl)ccc4o3)CC2)ccc2c1CCCC2 [TCMDC-135062],-50.69%
3,O=C(/C=C/c1ccc(Cl)c(Cl)c1)NC1CCN(Cc2cccc(O)c2)CC1 [TCMDC-141738],-9.136%
4,Cc1cc(N[C@@H](CC(C)C)C(=O)NCc2cccs2)nc(NCCc2ccc(F)cc2)n1 [TCMDC-134794],46.14%
5,CC(C)N(Cc1ccc(-c2ccc(C(F)(F)F)cc2)cc1)C(=O)Cn1c(SCc2cccc(F)c2F)cc(=O)c2cc(CN3CCCCC3)ccc21 [TCMDC-141593],103.1%
6,O=C(CCc1cccc(O)c1)NCC(NCCCNc1cc(=O)c2ccccc2[nH]1)c1cc(Br)cc(Br)c1 (stereo not shown) [TCMDC-140319],-27.67%
7,COc1ccc2nccc(NC(=O)C3(O)CCC(NCc4ccc5c(c4)NCCS5)CC3)c2n1 (stereo not shown) [TCMDC-141406],32.7%
8,CN(Cc1ccccc1)C(=O)CCNS(=O)(=O)c1cc(Br)cnc1N [TCMDC-125445],18.91%
9,COc1ccc(CN(C)CCCc2ccc(NC(=O)c3cccc4c(=O)c5cccc(F)c5[nH]c34)cc2)cc1OC [TCMDC-131964],81.66%
10,C[C@@H]1CN(C(c2cccc(O)c2)c2cccc(C(=O)N(C)c3cccc(F)c3)c2)[C@@H](C)CN1C(c1cccc(O)c1)c1cccc(C(=O)N(C)c2cccc(F)c2)c1 (stereo partly drawn) [TCMDC-137248],-16.24%
11,Cn1ccnc1CNC(=O)c1ccc(-c2cccc(-c3nc4cc(C(F)(F)F)ccc4[nH]3)c2)cc1 [TCMDC-132357],7.087%
12,O=C(NC1CC1)c1ccc(N2CCC(Cc3ccccc3)CC2)c([N+](=O)[O-])c1 [TCMDC-123724],45.67%
13,COc1ccc(CN(C)CCCOc2ccc(NC(=O)C=Cc3ccc(C(C)(C)C)cc3)cc2)cc1OC [TCMDC-138277],-85.5%
14,O=C(NC1CCN(c2ccnc3cc(Cl)ccc23)C1)c1cccc(F)c1 (stereo not drawn) [TCMDC-133656],0.5042%
15,CC1(C)NC(N)=NC(=N)N1OCc1ccc2ccccc2c1CON1C(=N)N=C(N)NC1(C)C [TCMDC-131631],-34.98%
16,CC(C)N1CCN(C(CN2CCN(CCCOc3ccc4ccccc4c3)CC2)c2ccc(F)cc2)CC1 (stereo not drawn) [TCMDC-135495],83.07%
17,O=C1COC2(CN1CC1CCN(Cc3ccc(O)c(Cl)c3)C1)c1ccccc1-c1ccccc12 (stereo not drawn) [TCMDC-136343],-1.738%
18,COc1ccccc1C(=O)Nc1cccc(N2CCC(NCc3ccc(-n4cccn4)cc3)CC2)c1 [TCMDC-124643],0.3581%
19,Cc1cc2c(NC(=O)NC3CCN(CCc4ccccc4Cl)CC3)cccc2cn1 [TCMDC-141800],-1.237%
20,CN1CCCc2ccc(NC(=O)C=Cc3ccc(-c4ccc(F)cc4F)o3)cc2C1 [TCMDC-134124],39.53%
